{
  "source": "ChEMBL document CHEMBL1201862",
  "about": "“PubChem BioAssay data set” (2004)",
  "note": "About 1,000 (77%) of roughly 1,300 compounds were called active. About 7% were inconclusive and are not listed. No cut-off for these calls is given here. So high a share suggests a set chosen from earlier hits. The list is a sample of the results.",
  "data": [
    {"test_system": "Giardia", "assay": "qHTS of small molecules that selectively kill Giardia lamblia: Hit Validation. [Related pubchem assays (depositor defined):AID540272]", "type": "functional", "settings": "read-out: Potency", "values": [
      {"smiles": "CCCc1nnc(NC(=O)C2C(=O)c3cccc4c3N(CC4)C2=O)s1", "note": "(stereo unspecified)", "AC50": "16.3 µM (active)"}
    ]}
  ]
}
